Screening data from PubChem.
Only some compounds are listed: those with a hit (about 3.9% of all), similar ones and a draw of the others.
VDR inh = Inhibitors of the vitamin D receptor (VDR): qHTS | VDR-SRC2-3 peptide fluorescence polarization, 2 h | Potency, µM, for the others: max response, negative = inhibition, hits mostly inhibitors | hit rate 0.93% among 400,000 | AID 504847, 2011; further: on the % scale 0 is the no-effect control and ±100 the full control effect
Target sequence (P11473 whole entry, looked up): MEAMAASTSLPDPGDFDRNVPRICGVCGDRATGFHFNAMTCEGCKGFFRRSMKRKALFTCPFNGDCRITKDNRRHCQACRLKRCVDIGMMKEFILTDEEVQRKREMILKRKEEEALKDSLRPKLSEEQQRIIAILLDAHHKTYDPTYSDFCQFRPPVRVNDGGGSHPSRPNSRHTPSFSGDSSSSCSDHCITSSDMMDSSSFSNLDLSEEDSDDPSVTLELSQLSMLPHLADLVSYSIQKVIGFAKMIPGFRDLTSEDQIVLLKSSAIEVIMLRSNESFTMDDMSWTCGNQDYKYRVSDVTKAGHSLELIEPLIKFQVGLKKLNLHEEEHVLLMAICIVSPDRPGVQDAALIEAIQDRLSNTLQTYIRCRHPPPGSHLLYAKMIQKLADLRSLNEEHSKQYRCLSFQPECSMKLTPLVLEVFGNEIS
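The screen uses fluorescence polarization to detect compounds that interfere with recruitment of the SRC2-3 coactivator peptide to VDR; plates are read after 2 h at room temperature.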
Tb PFK block = qHTS Assay to Find Inhibitors of T. brucei phosphofructokinase | ATP-dependent 6-phosphofructokinase (Trypanosoma brucei brucei), O15648 | T. brucei PFK, ADP-Glo luminescence | Potency, µM (doses to about 57.5 µM), for inactives: top-dose activity, negative = inhibition, most hits filed as inhibitors | hit rate 0.17% among 330,000 | AID 485367, 2010;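 further: 0% = uninhibited 1x PFK enzyme wells and -100% = no-enzyme wells; nearly all actives have a fitted effect of over 60% in size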
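Activity is normalized to no-enzyme wells (full inhibition) and 1.25 nM enzyme wells (no inhibition). Reaction: 0.5 mM F6P, 0.1 mM ATP, 45 min RT, ADP-Glo luminescence; concentration-response curves fitted and classed by quality.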
BRCA1 expr up = qHTS Assay to Identify Small Molecule Activators of BRCA1 Expression; MCF7-BRCA1-FFLuc reporter, luminescence, 48 h; response scale: scaled: vehicle 0%, 10 µM genistein 100%; hit rate 1.1% among 380,000; Potency, µM (titrated, usually from 46.1 µM), for the others: at the highest dose activation, hits mostly activators; AID 624202, 2012; further: nearly all actives have a fitted effect of over 80% in size
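MCF7-BRCA1-FFLuc cells, 2000/well in phenol-red-free MEM, attached 2 h then treated 48 h at 37 C. Luciferase luminescence read 15 min after reagent; normalized to genistein maximum activation (10microM) and DMSO, concentration-response fitted.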
PLK1 PBD inh = qHTS for Inhibitors of PLK1-PDB (polo-like kinase 1 - polo-box domain): Primary Screen | Plk1 PBD binding of FITC phosphopeptide, fluorescence polarization | Potency, µM, for the others: max response, negative = inhibition, hits mostly inhibitors | hit rate 2.8% among 360,000; further: series mostly up to about 57 µM; on the % scale 0 is the no-effect control and ±100 the full control effect; nearly all actives have a fitted effect of over 65% in size
* = called active by the depositor; ? = inconclusive; nt = not tested or not shown. The call rests on the fitted dose curve; in most records, active means well fitted curve in the direction sought with a large enough effect; inconclusive means small, poorly fitted or top-dose-only effect, or another doubt; inactive means no such curve, though single readings can be large; an effect the other way counts as inactive or inconclusive. Potency means the concentration at half of the fitted maximal effect.

SMILES	VDR inh	Tb PFK block	BRCA1 expr up	PLK1 PBD inh
CCCOC(=S)N/C(=N\S(=O)(=O)c1ccccc1)c1ccccc1	-14%	-18%	14%	28µM*
O=C(Nc1cc(Cl)ccc1Cl)N1CCCC1	?	-8%	-1%	8.4µM*
COc1cccc2cc(C(C)=O)c(=O)oc12	-23%	0%	6%	-7%
COc1cccc(Cn2nnc(C(=O)Nc3cc(C)ccc3OC)c2N)c1	?	2%	8%	27µM*
COc1ccccc1NC(=O)COn1nnc2ccc(S(=O)(=O)N3CCOCC3)cc21	-28%	1%	-1%	19µM*
O=S(=O)(c1cccc(Br)c1)N1CCN(c2nc(-c3cccs3)nc3ccccc23)CC1	-6%	nt	17%	nt
S=c1[nH]c2ccc(Cc3ccc4[nH]c(=S)[nH]c4c3)cc2[nH]1	-13%	-7%	-14%	21µM*
Clc1cccc(CSc2ncnc3c2ncn3C2CCCCO2)c1 (stereo not given)	12%	nt	5.6µM*	2%
O=C(CCCN1C(=O)c2ccccc2C1=O)NCCC1=CCCCC1	-19%	-1%	-5%	-9%
CC(C)CCN1C(=O)c2cccc3c(N)ccc(c23)C1=O	-6%	nt	13%	5.3µM*
COCC(C)NC(=O)C1CC(=O)N(CCc2ccc(F)cc2)C1 (stereo not given)	nt	nt	2%	-7%
Cc1ccc2c(C)c(C(=O)NCCN3CCOC3=O)oc2c1C	-1%	-1%	24%	-9%
Cc1cc(NC(=O)c2cc(C(C)C)on2)no1	1%	-1%	11µM*	-6%
CCN(CC)c1ccc2cc(C=O)c(=O)oc2c1	-18%	nt	-16%	50%
CCOC(=O)CSC1=C(C#N)C(=O)NC2(CCCCC2)S1	79µM*	?	-8%	?
Cc1cc(C)nc(-n2nc(C)c3c2N(Cc2ccccc2F)C(=O)CC3c2ccc(Cl)cc2)n1 (stereo not given)	19%	nt	nt	nt
CCc1nnc(NC(=O)CSc2nccn2Cc2ccc(Cl)cc2)s1	6%	nt	nt	nt
COc1ccc(Cl)cc1NC(=O)CN(c1cccc(C)c1C)S(=O)(=O)c1ccccc1	-13%	nt	-26%	nt
O=c1c(Cl)c(Nc2cccc(Cl)c2)cnn1-c1nc2ccccc2s1	5%	-3%	14µM*	-1%
O=C(Nc1cc(C(F)(F)F)ccc1N1CCOCC1)c1c(F)c(F)c(F)c(F)c1F	7%	-3%	-8%	30µM*
CCOC(=O)c1c(NC(=O)c2noc(C)c2[N+](=O)[O-])sc(C(C)=O)c1C	-13%	1%	-42%	24µM*
O=C(CSc1c[nH]c2ccccc12)N1CCCc2ccccc21	-1%	-4%	-29%	-11%
O=C(CSc1ncnc2c1nnn2Cc1ccccc1)NC1CCCC1	-3%	1%	11%	-30%
CC(C)[C@H]1CN=C2N(CCNC(=O)CCC3CCCCC3)[C@H](Cc3ccc(O)cc3)CN21	-3%	-9%	-29%	27µM*
CCOC(=O)CNC(=O)CSc1nc(-c2ccccc2)ns1	?	-14%	1%	13µM*
SMILES	VDR inh	Tb PFK block	BRCA1 expr up	PLK1 PBD inh
Cc1ccc(-c2cc3nc(C)cc(N4CCN(C(=O)c5ccoc5)CC4)n3n2)cc1	nt	nt	4%	7%
C#CCNC(=O)C(C)c1ncc(C(F)(F)F)cc1Cl (stereo not given)	?	-2%	27%	6.7µM*
COc1cc(C)ccc1OCc1cc(C(=O)NCc2ccncc2)no1	-4%	7%	7.9µM*	-11%
O=C(NCCc1ccc(F)cc1)c1cccs1	5%	-3%	11µM*	-9%
COc1ccc(-c2cnc3nc(/N=C/N(C)C)nn3c2/N=C/N(C)C)cc1	-26%	-1%	10%	24µM*
CCCn1nc(C(=O)Nc2nc(-c3ccccn3)cs2)c2ccccc2c1=O	-17%	1%	-54%	-5%
COc1cc(NC(=O)c2ccc(N3CCCC3=O)cc2)cc(OC)c1	2%	0%	?	-3%
CC1CCN(S(=O)(=O)c2ccc3c(c2)N(CC(=O)NCc2cccnc2)C(=O)CS3)CC1	?	0%	47%	27µM*
COc1ccc(N/C=C\C(=O)c2ccc3c(c2)OCO3)cc1	-6%	4%	0%	-6%
COc1cccc(N(C)C(=S)Oc2ccc3c(c2)CCCC3)n1	-4%	nt	nt	nt
Cc1ccc(/C(N)=N/OC(=O)c2ccc3c(c2)OCO3)cc1	10%	3%	?	-14%
CCc1ccc(Nc2n[n+](-c3ccccc3)c(-c3ccc(SC)cc3)s2)cc1	-8%	-5%	-65%	?
C=C1C(=O)C23C(O)C1CCC2C12CCCC(C)(COC(C)=O)C1C(O)C3(O)OC2 (stereo not given)	25µM*	nt	-89%	15µM*
Cc1nccn1-c1ccc(NC(=O)[C@H]2O[C@@H](n3ccc(N)nc3=O)[C@H](O)[C@@H]2O)cc1	nt	nt	13%	2%
CCCCn1c(SCC(=O)Nc2nnc(C)s2)nnc1-c1ccoc1C	-6%	1%	0%	1%
CC(=O)NC(CC(C)C)C(=O)NC(CO)C(=O)NC(CCC(=O)O)C(=O)NC(C)C(=O)NC(CC(C)C)C(N)=O (stereo not given)	?	nt	18%	-4%
C=C(C)COc1ccc2c(CC)cc(=O)oc2c1	?	-2%	15%	13µM*
O=C(COc1ccc(Cl)cc1)OCc1cc(=O)n2nc(-c3cccs3)sc2n1	5%	nt	0%	nt
O=C(O)c1cccc(Cn2c(Cl)c(/C=N/NC(=O)c3ccc(O)cc3)sc2=O)c1	4%	1%	-5%	-18%
Cc1ccc(NC(=O)c2cnccn2)cc1C	1%	1%	7.9µM*	-7%
NC(Cc1ccccc1)C(O)c1ccco1 (stereo not given)	-24%	nt	nt	nt
CN(C)c1ccc(-c2cc(Nc3ccc(F)cc3)ncn2)cc1	45µM*	nt	nt	nt
CC[C@@H](C)[C@@H](CO[C@@H](Cc1ccccc1)C(=O)N[C@@H](CCS(C)(=O)=O)C(=O)OC(C)C)NC[C@@H](N)CS	10µM*	nt	nt	nt
COc1ccc(C2C(C(=O)Nc3cc(C)on3)c3ccccc3C(=O)N2C)cc1OC (stereo not given)	-2%	-1%	0%	-8%
Cc1oc(-c2ccc(-c3ccccc3)cc2)nc1CN(C)C1CCOC1 (stereo not given)	-20%	-7%	?	24µM*
SMILES	VDR inh	Tb PFK block	BRCA1 expr up	PLK1 PBD inh
O=C1N/C(=N/NC(=O)c2cccc3ccccc23)S/C1=C\c1ccccc1OCc1ccccc1	-4%	-4%	-20%	27µM*
O=C(CSC1=NCCS1)NCc1ccco1	20µM*	-5%	-5%	3µM*
O=c1cnnc(N/N=C/c2ccccn2)[nH]1	?	3%	-43%	21µM*
CCc1c(C)sc(NC(=O)c2cc(-c3ccc(OC)cc3)on2)c1C#N	-9%	nt	nt	nt
CCc1ccc(NC(=O)Nc2ccc3c(c2)CCC3)cc1	-16%	3%	3.5µM*	-15%
Cc1ccc(CNC(=O)NC2CCCCC2)cc1	-7%	-3%	10µM*	1%
C/C(=N\OC(=O)c1ccc(F)cc1)c1sc(-c2ccccc2)nc1C	2%	2%	2.8µM*	0%
